Measurements taken from PubChem BioAssay (NCI).
Compounds without any hit were thinned out: in the full panel of roughly 79,000, 15% have a hit. Unmarked numbers belong to inactive results. The source made the active and inactive calls. Rule as the data show it: active = growth inhibition above about 70%; inactive = the rest.

Assay: NCI Yeast Anticancer Drug Screen. Data for the rad50EPP+ strain (AID 151);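 also: 0% = growth of vehicle-treated control cultures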
Conditions: S. cerevisiae rad50 mutant strain, at 3.7 µM, active compounds read high
Procedure, shortened: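 Read-out is yeast growth inhibition relative to vehicle; cells used were the rad50EPP+ strain.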

Row | SMILES | growth inhibition
1 | CC1(C)[C@@H]2CC[C@]1(C)[C@H](OC(=O)CSC#N)C2 | 4%
2 | S=C(N/N=C(/c1ccccc1)c1ccccn1)N1CCCCCC1 | 7%
3 | Cc1ccc2[nH]c3c(C)c4cc[n+](C)cc4c(C)c3c2c1 | 21%
4 | CNC(=O)OCc1c(COC(=O)NC)c(-c2ccc(-c3ccccc3)cc2)n(C)c1C | -31%
5 | COc1ccccc1/C=C1\Sc2scc(-c3cccc([N+](=O)[O-])c3)[n+]2C1=O | 80% (active)
6 | O=[N+]([O-])c1ccc2c(c1)C(N1CCN(CCO)CC1)Cc1ccc(F)cc1S2 (stereo not drawn) | -1%
7 | Cc1ccc(CCC2=CCCc3c2ccc2ccccc32)cc1 | 5%
8 | O=[N+]([O-])c1cccc2nccc(NCCCO)c12 | 13%
9 | Cc1ccc(-n2cc(-c3ccc(Cl)cc3)c(C#N)c2N)cc1 | 3%
10 | Cc1ccc(S/N=C\c2ccccc2O)cc1 | 3%
11 | O=C(O)C1OC1(c1cccc(Cl)c1)c1ccccc1Cl (stereo not drawn) | 9%
12 | NC(=S)N/N=C\c1nccc2ccccc12 | -1%
13 | Clc1cccc(C(Nc2nncs2)Nc2nncs2)c1Cl | 4%
14 | O=C(OCC=C1CCCC1)c1cc([N+](=O)[O-])cc([N+](=O)[O-])c1 | 16%
15 | O=C(Nc1ccccc1)C(=O)C(C(=O)c1ccccc1)C(c1ccccc1)c1ccccc1 (stereo not drawn) | 0%
16 | N#CN1C2CCC1CC(=O)C2 | -35%
17 | COc1ccccc1C(=O)OCC1CCCN2CCCCC12 (stereo not drawn) | -3%
18 | CCNc1nnc(CSc2nc(-c3ccccc3)c(-c3ccccc3)[nH]2)s1 | 13%
19 | O=C1c2ccccc2-c2n[nH]c3cccc1c23 | 69%

Same assay, conditions: S. cerevisiae rad50 mutant strain, at 11.0 µM, active compounds read high

Row | SMILES | growth inhibition
20 | CCC/C(Cl)=N\OC(=O)Nc1cccc(C(F)(F)F)c1 | 36%
21 | [O-][n+]1c2ccc(O)cc2nc2ccc(Cl)cc21 | 37%
22 | Clc1ccccc1C1OC1c1ccccc1Cl (stereo not drawn) | -40%
23 | c1ccc2c(c1)c1ncccc1c1nccnc21 | 43%
24 | CC(=O)Nc1ccc2c(c1)C(=Nc1ccc(C(=O)O)cc1)c1ccccc1-2 | 28%
25 | COc1ccc(OC)c2cc3ccccc3cc12 | 46%
26 | COc1cc(C2c3cc4c(cc3OC(NNc3ccccc3)C2C)OCO4)cc(OC)c1OC (stereo not drawn) | 48%
27 | O=C1c2cc([N+](=O)[O-])ccc2-c2cccc(F)c21 | 49%
28 | CCCCCCCCCCCC(=O)N(C)C | 20%
29 | CCCCCCCCCCCC1=C(O)C(=O)C=C(O)C1=O | 31%
30 | Cc1ccc(CSC(N)=Nc2ccccc2)cc1C | 11%
31 | CCCCCCCCCCC1CCC(=O)O1 (stereo not drawn) | 11%
32 | O=[N+]([O-])c1cc(CCl)ccc1CCl | 89% (active)
33 | Nc1ccc2c(c1)C(=O)c1cccc(N)c1C2=O | 92% (active)
34 | CCCCCCCCCCNC(=O)OCC | 28%
35 | CC1=C(C)Cc2c(O)ccc(O)c2C1 | 67%
36 | COc1ccc2c(c1)C(=O)c1ccccc1C2 | 24%
37 | CCC(=O)OCCn1c2nc(=O)[nH]c(=O)c-2nc2cc(C)c(C)cc21 | 24%
38 | O=C(OCCN1CCCCCC1)C(c1ccsc1)C1CCCCC1 (stereo not drawn) | -1%
39 | Oc1c(Br)cc(Br)cc1C1CCCCC1 | 23%

Row | SMILES | growth inhibition
40 | CC1(C)[C@@H]2CC[C@]1(C)[C@H](OC(=O)CSC#N)C2 | 9%
41 | S=C(N/N=C(/c1ccccc1)c1ccccn1)N1CCCCCC1 | 8%
42 | Cc1ccc2[nH]c3c(C)c4cc[n+](C)cc4c(C)c3c2c1 | 31%
43 | CNC(=O)OCc1c(COC(=O)NC)c(-c2ccc(-c3ccccc3)cc2)n(C)c1C | -28%
44 | COc1ccccc1/C=C1\Sc2scc(-c3cccc([N+](=O)[O-])c3)[n+]2C1=O | 95% (active)
45 | O=[N+]([O-])c1ccc2c(c1)C(N1CCN(CCO)CC1)Cc1ccc(F)cc1S2 (stereo not drawn) | -1%
46 | Cc1ccc(CCC2=CCCc3c2ccc2ccccc32)cc1 | 13%
47 | O=[N+]([O-])c1cccc2nccc(NCCCO)c12 | 20%
48 | Cc1ccc(-n2cc(-c3ccc(Cl)cc3)c(C#N)c2N)cc1 | 23%
49 | Cc1ccc(S/N=C\c2ccccc2O)cc1 | 6%
50 | O=C(O)C1OC1(c1cccc(Cl)c1)c1ccccc1Cl (stereo not drawn) | 12%
51 | NC(=S)N/N=C\c1nccc2ccccc12 | -16%
52 | Clc1cccc(C(Nc2nncs2)Nc2nncs2)c1Cl | 14%
53 | O=C(OCC=C1CCCC1)c1cc([N+](=O)[O-])cc([N+](=O)[O-])c1 | 53%
54 | O=C(Nc1ccccc1)C(=O)C(C(=O)c1ccccc1)C(c1ccccc1)c1ccccc1 (stereo not drawn) | 1%
55 | N#CN1C2CCC1CC(=O)C2 | -27%
56 | COc1ccccc1C(=O)OCC1CCCN2CCCCC12 (stereo not drawn) | 80% (active)
57 | CCNc1nnc(CSc2nc(-c3ccccc3)c(-c3ccccc3)[nH]2)s1 | 12%
58 | O=C1c2ccccc2-c2n[nH]c3cccc1c23 | 86% (active)
